Reference: PubChem BioAssay (NCATS)
Inconclusive results are not listed. The source made the active and inactive calls. Calls follow the shape of the dose curve; as a rule, active = well fitted cell-killing curve with a large enough effect; inconclusive = small, poorly fitted or top-dose-only effect; inactive = flat fitted curve, though single readings scatter.

Test: Cell Viability - Renal Proximal Tubule (AID 545); also: nearly all actives have a fitted effect of over 40% in size;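 as to activity change, negative = cytotoxicity: 0% = DMSO only and -100% = 100 µM tamoxifen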
Conditions: renal proximal tubule cells viability, primary cells of rat origin; activity change, negative = cytotoxicity: at 91.7 µM (top of the series)
Source text: NIH Chemical Genomics Center [NCGC]
NIH Molecular Libraries Screening Centers Network [MLSCN]
National Institutes of Environmental Health Sciences [NIEHS]
National Toxicology Program [NTP]
We have developed a 1536-well cell-based assay for quantitative high throughput screening (qHTS) against a number of cell lines to determine in vitro cytotoxicity of small molecules. This particular assay uses the renal proximal tubule cells which are derived from normal kidney cells freshly isolated from rat.
NCGC Assay Protocol Summary:
The CellTiter-Glo luminescent cell viability assay (Promega) is a homogeneous method to measure the number of viable cells in culture. The end point readout of this assay is based on quantitation of intracellular ATP, an indicator of metabolic activity, using the luciferase reaction. Luciferase catalyzes the oxidation of beetle Luciferin to oxyluciferin and light in the presence of ATP. The luminescent signal is proportional to amount of ATP present.
Using the CellTiter-Glo luminescent cell viability assay, the amount of cellular ATP was measured in the renal proximal tubule cells with complete culture medium following compound treatment for 40 hours. The assay was performed in opaque white Kalypsys 1536-well plates. In the screen, tamoxifen and doxorubicin were used as positive controls. Library compounds were measured for their ability to cause acute toxicity in the cell line, as reflected by a decrease in intracellular ATP levels, in a concentration-dependent manner. […] AC50 values were determined from concentration-response data modeled with the standard Hill equation.
qHTS protocol for CellTiter Glo renal proximal tubule cell assay
[Step] [Parameter] [Value] [Description]
1. Reagent; 5 uL; 1000 renal proximal tubule cells/well
2. Time; 5 hr; 37 °C incubation
4. Controls; 23 nL; Tamoxifen 0.34 uM to 100 uM & Doxorubicin 0.02 nM to 100 uM
5. Time; 40 hr; 37 °C incubation
6. Reagent; 5 uL; CellTiter Glo reagent
7. Time; 20 min; Room Temperature
8. Detection; Luminescence; Viewlux plate reader
Keywords: cell viability, cytotoxicity, renal proximal tubule cells, luminescence, NTPHTS, NTPHTS_NCGC, NIEHS, EPA, DSSTox, MLSMR, MLSCN, NIH Roadmap, qHTS, NCGC
Potency is read from the fitted curve at half-maximal effect.

Row | SMILES | activity change, negative = cytotoxicity | Potency
1 | O=c1[nH]cnc2c1ncn2[C@H]1CC[C@@H](CO)O1 | -0.344% (inactive) | –
2 | CCCCC1C(=O)N(c2ccccc2)N(c2ccccc2)C1=O | -9.32% (inactive) | –
3 | CCn1cc(C(=O)O)c(=O)c2ccc(C)nc21 | 10.1% (inactive) | –
4 | CC/C(=C(\c1ccccc1)c1ccc(OCCN(C)C)cc1)c1ccccc1 | -109% (active) | –
5 | CCCNC(=O)NS(=O)(=O)c1ccc(Cl)cc1 | 7.18% (inactive) | –
6 | O=C(O)c1cc(O)c2c(c1)C(=O)c1cccc(O)c1C2=O | -2.16% (inactive) | –
7 | O=C1NC(=O)C(c2ccccc2)(c2ccccc2)N1 | -4.23% (inactive) | –
8 | CC(=O)c1ccc(S(=O)(=O)NC(=O)NC2CCCCC2)cc1 | -11.8% (inactive) | –
9 | CC(=O)O[C@]1(C(C)=O)CC[C@H]2[C@@H]3C=C(Cl)C4=CC(=O)[C@@H]5C[C@@H]5[C@]4(C)[C@H]3CC[C@@]21C | -12.6% (inactive) | –
10 | O=c1c(O)c(-c2ccc(O)cc2)oc2cc(O)cc(O)c12 | -6.62% (inactive) | –
11 | CC1=C(/C=C/C(C)=C/C=C/C(C)=C/C(=O)Nc2ccc(O)cc2)C(C)(C)CCC1 | – | 20 µM (active)
12 | CN(C)CCC(c1ccccc1)c1ccccn1 (centres undefined) | -4.19% (inactive) | –
13 | O=C(O)Cc1cccc2ccccc12 | -9.18% (inactive) | –
14 | O=c1c(-c2ccc(O)cc2)coc2cc(O)ccc12 | -26.2% (inactive) | –
